Screening results: PubChem BioAssay, National Center for Advancing Translational Sciences (NCATS)
This excerpt belongs to a sample that is enriched for hits.
HTT ATP protect: qHTS Multiplex Assay to Identify Dual Action Probes in a Cell Model of Huntington: Cytoprotection (ATP) | PC12 HTT-Q103 induced, cytoprotection, ATP luminescence, 40 h | actives 0.14% (n = 230,000) | Potency, µM (highest dose often 56.4 µM), for the others: cytoprotection (ATP increase), most hits filed as activators | AID 1471, 2008; note: potency is the fitted concentration of half-maximal effect; % of control where 0% means no effect; nearly all actives have a fitted effect of over 45% in size
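Rat PC12, Q103 Htt exon1-GFP fusion, ecdysone promoter; tebufenozide inducer 100 nM final; compound titration; qHTS, 1500 cells/well; ATPlite luminescent read.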
HTT aggregate: qHTS Multiplex Assay to Identify Dual Action Probes in a Cell Model of Huntington: Aggregate Formation (GFP). PC12 HttQ103-GFP aggregates, Acumen cytometry, 40 h. Potency, µM (doses to about 46.1 µM), without a hit: at the top dose activity change, negative = inhibition, usual class: inhibitors. actives 1.1% (n = 220,000); note: potency is the fitted concentration of half-maximal effect; % is set by controls: 0 for no effect and ±100 for the full control effect; nearly all actives have a fitted effect of over 60% in size
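Multiplexed with ATP-based cell death, this channel scores GFP aggregates in PC12 cells expressing inducible HTTex1-Q103-GFP. Induction used 100 nM tebufenozide; compounds were tested in concentration series.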
PNC assembly inh: High Content Assay for Compounds that inhibit the Assembly of the Perinucleolar Compartment; PC3M PTB-GFP, PNC prevalence imaging, 16 h; stronger effect = lower value; activity change (PNC), negative = inhibition, % at 10 µM; actives 3.1% (n = 140,000);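 active = readout at or below -70, meaning at least 70% loss of cells showing the perinucleolar compartment, a nuclear body marking cancer cells; inconclusive = readout between -30 and a set limit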;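 note: plate controls were DMSO wells for no effect and camptothecin positive control wells for full effect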
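Read-out is percentage of cells bearing a perinucleolar compartment, from automated 20x imaging of fixed, Hoechst-stained PC3M PTB-GFP cells. Cells were seeded 4 h, then exposed 16 h to compound (23 nl of library stock) in duplicate plates.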
* = called active by the depositor; ? = inconclusive; nt = not tested or not shown; [ ] = dose if it differs, or a comment. Unless noted, calls come from the whole dose curve; as a rule, active = well fitted curve in the direction sought with a large enough effect; inconclusive = small, poorly fitted or top-dose-only effect, or another doubt; inactive = no such curve, though single readings can be large; an effect the other way counts as inactive or inconclusive.

SMILES	HTT ATP protect	HTT aggregate	PNC assembly inh
CCCSc1cc(N2CCN(C)CC2)nc(-c2ccc(OC)cc2)n1	-2%	-17%	-81*
COc1ccc(OC)c(NC(=O)CN2CCC(C(=O)c3ccc(C)cc3)CC2)c1	-2%	11%	-12
CCOC(=O)C1=C(C)N(C)C(=S)NC1c1ccccc1 (configuration not stated)	16%[10 µM]	2%	-21
COc1ccc(C)cc1NC(=O)C(OC(=O)c1ccc(Cl)c(S(=O)(=O)N(C)c2ccccc2)c1)c1ccccc1 (configuration not stated)	13%[10 µM]	-7%	24
COC(=O)C1=C(C)NC(C)=C(C(=O)OC)C1C1CC=CCC1 (configuration not stated)	-16%[10 µM]	1%	-104*
CCN(CC)c1ccc(C=Nc2ccc(C#N)cc2)c(O)c1	-8%	7%[9.22 µM]	26
NNc1ccc2c(C(F)(F)F)cc(C(F)(F)F)nc2n1	nt	20%	nt
O=C(/C=C/c1ccccc1)NC1CC2CCCC(C1)N2Cc1ccccc1 (configuration not stated)	10%[10 µM]	38%[9.22 µM]	nt
Cn1c(SCc2ccc(Br)cc2)nc2c(c1=O)SCC2	-27%	?	nt
CCOC(=O)Cc1c(C)nc2c(C#N)c[nH]n2c1=O	-9%	15%	34
N#Cc1c(NC(=O)CSc2ncn[nH]2)sc2c1CCCCC2	-34%	-31%	-117*
COCc1cc(N2CCN(c3ccccc3F)CC2)nc(-c2ccccc2)n1	-19%	6%	nt
Cc1ccc(C)c(N(C(=O)Cc2cccs2)C(C(=O)NC2CCCC2)c2ccc(C)o2)c1 (configuration not stated)	36%[10 µM]	12%	-11
COc1ccc(NC(=O)CN2CCN(c3ccccc3Cl)CC2)cc1	5%[10 µM]	1%	-100*
Clc1ccc(OCCCNCc2ccccc2)c(Br)c1	-100%	6%	-89*
O=C(COC(=O)c1cccnc1Nc1cccc(C(F)(F)F)c1)NCc1ccc2c(c1)OCO2	-32%	-16%	18
Cn1c(SCC(=O)N2CCCCC2)nnc1-c1ccc(S(=O)(=O)N2CCOCC2)cc1	-10%[10 µM]	-18%	23
CCC(c1nnc(SCC(=O)Nc2cc(Cl)ccc2C#N)n1C1CCCCC1)N(C)C (configuration not stated)	-4%[10 µM]	-4%	-107*
N#Cc1ccc(CN2CCCC3(CCN(C(=O)c4cc(C(F)(F)F)cc(C(F)(F)F)c4)CC3)C2)cc1	18%	nt	nt
O=C(Nc1ccc(-c2cn3ccccc3n2)cc1)c1ccco1	nt	5%	?
O=C1CC(c2cccc(Oc3ccccc3)c2)NC(=O)N1 (configuration not stated)	0%	12%	?
CCOC(=O)c1ccc(NC(=O)Nc2cc(C)cc(C)n2)cc1	nt	15%	nt
CCCN1Cc2cccc(C(=O)Nc3ccc4c(c3)OCCO4)c2C1=O	4%	-6%	-106*
CS(=O)(=O)N(CC(N)=O)c1ccc2c(c1)OCO2	-6%[0.074 µM]	-12%	?
O=C(NCCN1CCN(c2ccccc2)CC1)C1CCN(S(=O)(=O)N2CCOCC2)CC1	-20%	-4%	55
SMILES	HTT ATP protect	HTT aggregate	PNC assembly inh
CC(C)Oc1ccc(C(=O)OC(C)C(=O)Nc2nc(-c3cccc([N+](=O)[O-])c3)cs2)cc1 (configuration not stated)	0%[10 µM]	11%	8
O=C(CCc1ccccc1)NC(NC(=S)Nc1cccc(Cl)c1)C(Cl)(Cl)Cl (configuration not stated)	-4%[10 µM]	-33%	-119*
COc1ccc(-n2cc(-c3ccccc3)c3c(N4CCN(CCO)CC4)ncnc32)cc1	-19%[10 µM]	-3%	?
O=C(/C=C/c1cn(CC(O)CN2CCCCCC2)c2ccccc12)c1cccs1 (configuration not stated)	1%[10 µM]	-19%	?
Cc1ccc(N2C(=O)CC3(CCCC3)CC2=O)cc1	12%[10 µM]	-15%[9.22 µM]	nt
COc1cc(N)cc(NC(=O)c2ccncc2)c1	-19%	-2%	11
N#C/C(=C/Nc1ccccc1)c1ccsc1	-8%	13µM*	13
CCCS(=O)(=O)N1CCCC(C(=O)NCCN(CC)CC)C1 (configuration not stated)	6%	10%	21
COCCCN1CN(Cc2ccccc2)CNC1=S	20%[10 µM]	11%	-92*
OC(CNCC(c1ccco1)N1CCCCC1)c1ccccc1 (configuration not stated)	12%[10 µM]	5%	-127*
O=C(COc1ccccc1Br)NCc1ccccn1	-11%	-3%	-27
CC(=O)C(Cl)C(=O)Nc1ccccc1 (configuration not stated)	-8%	6%	nt
